Positions count from the first letter of the chain named.
Columns and labels:
Test in all cases: protein-binding microarray (PBM); PBM: ~300 nM protein, 6 mM HEPES pH 7.8, 80 mM KCl, 0.5 mM EDTA, 0.5 mM EGTA, 6% glycerol, 35 ng/ul poly-dIdC, 1% milk, 1 h, room temperature; Ap Aiptasia and Nv Nematostella (sea anemones) / Co Capsaspora / Aq Amphimedon (sponge) / Dm Drosophila / Hu human; RHD is the Rel homology domain; high values mean tight binding
Settings in all cases: dsDNA, one strand shown
GST-Ap-NF-kB RHD = target: T1, GST-Ap-NF-kB RHD (Exaiptasia pallida (Aiptasia), UniProt A0A913YAJ5 2-422)
T1 sequence: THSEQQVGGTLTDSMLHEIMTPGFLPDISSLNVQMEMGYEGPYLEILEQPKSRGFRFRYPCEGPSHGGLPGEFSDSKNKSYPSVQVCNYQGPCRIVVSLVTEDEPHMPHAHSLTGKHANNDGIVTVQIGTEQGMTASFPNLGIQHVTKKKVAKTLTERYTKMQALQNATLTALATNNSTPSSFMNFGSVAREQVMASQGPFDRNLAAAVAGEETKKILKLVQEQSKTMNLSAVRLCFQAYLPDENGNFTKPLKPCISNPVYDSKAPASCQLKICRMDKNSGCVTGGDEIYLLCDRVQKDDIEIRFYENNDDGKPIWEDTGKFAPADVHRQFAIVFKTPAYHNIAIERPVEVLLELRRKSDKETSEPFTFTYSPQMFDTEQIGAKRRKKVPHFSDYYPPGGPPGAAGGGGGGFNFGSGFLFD

[1] = target: T2, GST-Nv-NF-kB (Cys allele) (Nematostella vectensis, UniProt E5G601 2-411)
T2 sequence: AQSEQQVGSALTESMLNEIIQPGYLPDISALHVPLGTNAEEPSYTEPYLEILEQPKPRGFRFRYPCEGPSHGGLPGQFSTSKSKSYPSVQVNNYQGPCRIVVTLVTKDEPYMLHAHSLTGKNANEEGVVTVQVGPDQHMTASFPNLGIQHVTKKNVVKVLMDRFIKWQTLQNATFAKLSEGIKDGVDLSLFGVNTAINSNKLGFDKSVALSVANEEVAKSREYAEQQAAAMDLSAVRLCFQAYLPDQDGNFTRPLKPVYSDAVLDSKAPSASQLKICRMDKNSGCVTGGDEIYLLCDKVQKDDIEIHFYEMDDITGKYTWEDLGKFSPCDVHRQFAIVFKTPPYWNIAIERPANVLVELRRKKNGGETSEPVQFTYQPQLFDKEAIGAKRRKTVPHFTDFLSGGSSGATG

[2] = target: T3, GST-Nv-NF-kB (Ser allele) (Nematostella vectensis, UniProt A7UNT2 2-411)
T3 sequence: T2 sequence with Q21R, C66S, S207N, E215Q, V217A, E225K, A268E, D399E

GST-Co-NF-kB = target: T4, GST-Co-NF-kB (Capsaspora owczarzaki, UniProt F1ARL5 200-546)
T4 sequence: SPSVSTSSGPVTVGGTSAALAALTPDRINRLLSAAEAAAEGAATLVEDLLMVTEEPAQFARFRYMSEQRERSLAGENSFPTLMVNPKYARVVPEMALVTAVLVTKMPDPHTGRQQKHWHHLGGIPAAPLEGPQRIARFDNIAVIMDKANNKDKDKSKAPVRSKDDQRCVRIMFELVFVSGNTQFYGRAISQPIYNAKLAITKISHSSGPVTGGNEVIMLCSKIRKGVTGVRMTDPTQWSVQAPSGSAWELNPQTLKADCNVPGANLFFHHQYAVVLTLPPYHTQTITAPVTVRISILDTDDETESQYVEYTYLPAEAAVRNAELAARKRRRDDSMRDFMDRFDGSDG

GST-Dm-Relish = target: T5, GST-Dm-Relish (Drosophila melanogaster, UniProt Q94527 99-473)
T5 sequence: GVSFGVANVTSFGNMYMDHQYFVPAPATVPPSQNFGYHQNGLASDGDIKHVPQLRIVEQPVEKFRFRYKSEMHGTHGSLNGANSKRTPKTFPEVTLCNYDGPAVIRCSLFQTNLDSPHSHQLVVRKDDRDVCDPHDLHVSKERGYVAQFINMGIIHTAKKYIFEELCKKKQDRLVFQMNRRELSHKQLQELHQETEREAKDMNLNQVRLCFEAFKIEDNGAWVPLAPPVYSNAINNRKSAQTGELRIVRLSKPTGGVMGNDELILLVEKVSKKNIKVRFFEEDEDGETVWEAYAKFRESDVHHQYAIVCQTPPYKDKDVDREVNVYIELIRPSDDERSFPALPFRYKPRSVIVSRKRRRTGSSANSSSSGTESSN

GST-Aq-NF-kB = target: T6, GST-Aq-NF-kB (Amphimedon queenslandica, UniProt A9Y5G7 2-389)
T6 sequence: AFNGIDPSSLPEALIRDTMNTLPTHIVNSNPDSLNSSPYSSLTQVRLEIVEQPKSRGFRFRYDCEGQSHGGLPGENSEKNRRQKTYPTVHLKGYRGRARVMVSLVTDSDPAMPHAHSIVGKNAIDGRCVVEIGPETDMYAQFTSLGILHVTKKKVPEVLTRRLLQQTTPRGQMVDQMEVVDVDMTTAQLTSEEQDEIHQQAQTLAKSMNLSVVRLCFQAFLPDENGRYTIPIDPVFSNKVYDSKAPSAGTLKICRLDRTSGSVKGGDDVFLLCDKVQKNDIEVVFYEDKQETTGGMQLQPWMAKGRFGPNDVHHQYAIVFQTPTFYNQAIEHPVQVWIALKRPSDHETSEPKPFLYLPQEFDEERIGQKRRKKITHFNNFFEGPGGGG

GST-Hu-p50 = GST-Hu-p50 (Homo sapiens, UniProt P19838 7-356)
Sequence of GST-Hu-p50 (P19838 7-356): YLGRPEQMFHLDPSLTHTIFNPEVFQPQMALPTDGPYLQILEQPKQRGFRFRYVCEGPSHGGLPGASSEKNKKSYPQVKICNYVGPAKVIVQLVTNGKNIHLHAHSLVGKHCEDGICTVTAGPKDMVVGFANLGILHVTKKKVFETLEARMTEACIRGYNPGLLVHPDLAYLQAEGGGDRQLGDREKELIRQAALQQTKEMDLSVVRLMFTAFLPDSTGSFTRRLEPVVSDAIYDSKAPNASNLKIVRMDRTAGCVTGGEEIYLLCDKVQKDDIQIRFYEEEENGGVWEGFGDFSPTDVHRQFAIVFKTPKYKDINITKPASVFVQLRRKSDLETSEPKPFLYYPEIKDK

Row | Sequence | binding signal (GST-Ap-NF-kB RHD) | binding signal [1] | binding signal [2] | binding signal (GST-Co-NF-kB) | binding signal (GST-Dm-Relish) | binding signal (GST-Aq-NF-kB) | binding signal (GST-Hu-p50)
1 | CCGATTAACATCACCCAATTCCCTGATGTTAATCGGGTCTTGATTCGCTTGACGCTGCTG | 3.33 z-score | 3.63 z-score | 4.42 z-score | 2.69 z-score | 1.62 z-score | 2.94 z-score | 2.81 z-score
2 | CCGATTAACATCAGGGGAGGTAATGATGTTAATCGGGTCTTGATTCGCTTGACGCTGCTG | 2.69 z-score | 2.66 z-score | 4.61 z-score | 3.71 z-score | 1.22 z-score | 2.71 z-score | 2.14 z-score
3 | CCGATTAACATCAGGGGAATTAATGATGTTAATCGGGTCTTGATTCGCTTGACGCTGCTG | 6.97 z-score | 9.44 z-score | 10.2 z-score | 7.92 z-score | 7.21 z-score | 6.31 z-score | 6.52 z-score
4 | CCGATTAACATCACCCACCCCCCTGATGTTAATCGGGTCTTGATTCGCTTGACGCTGCTG | 3.58 z-score | 2.85 z-score | 4.5 z-score | 3.74 z-score | 4.19 z-score | 3.84 z-score | 3.99 z-score
5 | CCGATTAACATCAGGGTATACCCTGATGTTAATCGGGTCTTGATTCGCTTGACGCTGCTG | 4.43 z-score | 3.42 z-score | 2.44 z-score | 2.48 z-score | 4.16 z-score | 6.04 z-score | 2.22 z-score
6 | CCGATTAACATCAATATCCCCCATGATGTTAATCGGGTCTTGATTCGCTTGACGCTGCTG | 6.62 z-score | 4.94 z-score | 5.43 z-score | 6.5 z-score | 3.73 z-score | 4.55 z-score | 5.2 z-score
7 | CCGATTAACATCAAGGGGGAATCTGATGTTAATCGGGTCTTGATTCGCTTGACGCTGCTG | 8.47 z-score | 8.91 z-score | 9.87 z-score | 8.32 z-score | 6.04 z-score | 6.38 z-score | 7.36 z-score
8 | CCGATTAACATCAAAATTTCCCGTGATGTTAATCGGGTCTTGATTCGCTTGACGCTGCTG | 4.72 z-score | 6.89 z-score | 6.74 z-score | 6.32 z-score | 4.72 z-score | 6.67 z-score | 4.8 z-score
9 | CCGATTAACATCAGGGGAAAGAATGATGTTAATCGGGTCTTGATTCGCTTGACGCTGCTG | 4.95 z-score | 6.07 z-score | 8.18 z-score | 8.25 z-score | 3.01 z-score | 4.87 z-score | 5.05 z-score
10 | CCGATTAACATCAGGGAATTTGATGATGTTAATCGGGTCTTGATTCGCTTGACGCTGCTG | 3.63 z-score | 4.8 z-score | 5.71 z-score | 3.17 z-score | 2.77 z-score | 3.69 z-score | 3.22 z-score
11 | CCGATTAACATCAAATTCCCACATGATGTTAATCGGGTCTTGATTCGCTTGACGCTGCTG | 2 z-score | 3.53 z-score | 3.94 z-score | 3.33 z-score | 4.42 z-score | 2.66 z-score | 2.85 z-score
12 | CCGATTAACATCACAATTTCCCCTGATGTTAATCGGGTCTTGATTCGCTTGACGCTGCTG | 8.29 z-score | 9.4 z-score | 12 z-score | 8.61 z-score | 5.96 z-score | 6.69 z-score | 6.74 z-score
13 | CCGATTAACATCAGAAATACCCCTGATGTTAATCGGGTCTTGATTCGCTTGACGCTGCTG | 6.58 z-score | 6.99 z-score | 6.08 z-score | 4.66 z-score | 4.99 z-score | 6.25 z-score | 5.86 z-score
14 | CCGATTAACATCACAGATTCCCCTGATGTTAATCGGGTCTTGATTCGCTTGACGCTGCTG | 7.65 z-score | 9.02 z-score | 10.7 z-score | 7.14 z-score | 6.17 z-score | 5.96 z-score | 6.28 z-score
15 | CCGATTAACATCAACAATTTCCCTGATGTTAATCGGGTCTTGATTCGCTTGACGCTGCTG | 3.9 z-score | 5.04 z-score | 6.92 z-score | 4.63 z-score | 2.52 z-score | 4.15 z-score | 4.08 z-score
16 | CCGATTAACATCATAAATTCCCATGATGTTAATCGGGTCTTGATTCGCTTGACGCTGCTG | 2.62 z-score | 5.12 z-score | 5.22 z-score | 3.32 z-score | 5.06 z-score | 3.71 z-score | 4.37 z-score
17 | CCGATTAACATCAGAGATTTCCCTGATGTTAATCGGGTCTTGATTCGCTTGACGCTGCTG | 3.94 z-score | 5.69 z-score | 6.13 z-score | 3.92 z-score | 2.1 z-score | 5.48 z-score | 4.51 z-score
18 | CCGATTAACATCAGGGGAAACTATGATGTTAATCGGGTCTTGATTCGCTTGACGCTGCTG | 6.82 z-score | 7.81 z-score | 10.9 z-score | 9.61 z-score | 3.46 z-score | 5.53 z-score | 6.14 z-score
19 | CCGATTAACATCAGCTTCCCCCCTGATGTTAATCGGGTCTTGATTCGCTTGACGCTGCTG | 5.3 z-score | 4.97 z-score | 5.68 z-score | 7.68 z-score | 4.2 z-score | 4.55 z-score | 4.95 z-score
20 | CCGATTAACATCAGGGAAAGTACTGATGTTAATCGGGTCTTGATTCGCTTGACGCTGCTG | 3.95 z-score | 6.4 z-score | 6.18 z-score | 2.93 z-score | 8.65 z-score | 7.76 z-score | 5.43 z-score
21 | CCGATTAACATCAGGGGAAGATATGATGTTAATCGGGTCTTGATTCGCTTGACGCTGCTG | 6.06 z-score | 6.63 z-score | 7.91 z-score | 8.77 z-score | 4.01 z-score | 6.09 z-score | 5.33 z-score
22 | CCGATTAACATCAAACATTCCCATGATGTTAATCGGGTCTTGATTCGCTTGACGCTGCTG | 1.96 z-score | 3.21 z-score | 2.5 z-score | 2.38 z-score | 1.59 z-score | 3.52 z-score | 2.11 z-score
23 | CCGATTAACATCAAGGGGGAATATGATGTTAATCGGGTCTTGATTCGCTTGACGCTGCTG | 7.61 z-score | 8.35 z-score | 9.33 z-score | 7.86 z-score | 4.64 z-score | 6.45 z-score | 6.95 z-score

Source: paper PMC5700166
